Assay results taken from PubChem BioAssay (NCATS).
The list shows a part of the results. Records with an inconclusive call do not appear. Calls of active or inactive are those of the source. The call rests on the fitted dose curve.

system: Chikungunya virus nsP2 protease; assay: Confirmatory qHTS for inhibitors of NSP2Pro chikungunya virus (CHIKV) (AID 1964105); settings: CHIKV nsP2 protease enzymatic activity; series mostly up to 25.5 µM; further: nearly all actives have a fitted effect of over 75% in size
From the text: PI: Natalia J. Martinez Ph.D.
National Center for Advancing Translational Sciences (NCATS),
National Institute of Health (NIH), Rockville, Maryland
Chikungunya virus (CHIKV) is a mosquito-borne RNA virus that has emerged as one of the most important global arboviral threats in the last decade. Although the first CHIKV vaccine has recently been FDA approved for use in healthy adults at increased risk, to date, there are no available antiviral drugs for CHIKV infection. CHIKV nsP2 protease plays a crucial role in the processing of the viral polypeptide precursor to release enzymes required for viral replication, thus making it a promising drug target for antiviral discovery. Here, we established a high-throughput pipeline to identify small molecule inhibitors of nsP2 proteolytic activity. The pipeline is composed of a suite of 1,536-well in vitro assays to support quantitative high-throughput (qHTS) screening campaigns. Specifically, we developed a fluorescence resonance energy transfer (FRET)-based assay using a fluorogenic peptide substrate encompassing an endogenous cleavage site and purified recombinant protease domain (nsP2pro). Using this assay, we interrogated ~37,000 small molecules, including those in drug repurposing libraries as well as chemically diverse and medicinal chemistry-friendly compounds. Hits were selected for follow-up validation against full-length nsP2 and an additional peptide. FRET-based 1,536-well assays for papain, hepatitis C virus NS3-4A, and human furin proteases were implemented to characterize compound selectivity. […] Novel compounds were identified to be potential nsP2 inhibitors and molecular docking analyses were performed to explain the binding mode of selected hits. In vitro antiviral activity was evaluated for a subset of compounds using a high-throughput CHIKV infection assay. To our knowledge, the pipeline presented here is unprecedented for CHIKV antiviral discovery research.
PROTOCOL TABLE (as described by Inglese J, Shamu CE and Guy RK. 2007)
SEQUENCE No. (e.g., 1, 2, 3, etc.); […] (e.g., Cells, Incubation, Reagent, etc.); VALUE; DESCRIPTION.
1; Control / Compound; 20 nL; Echo 655 acoustic dispenser, Greiner 1536-well solid bottom black plate.
2; Enzyme; 4 uL; BioRAPTR FRD liquid dispenser (Beckman Coulter).
3; Incubation; 15 min; room temperature.
4; Reagent; 4 uL; 2.5 uM Peptide 2 substrate.
5; Incubation; 1 hr; room temperature.
6; Detection; Fluorescence; WiewLux microplate reader (PerkinElmer), 525 nm excitation, 598/25 nm emission.
NOTES (numbers refer to sequence numbers above).
1.Briefly, 20 nL DMSO, positive control ZnAc (20nM final concentration), and test compounds were transferred into a 1,536-well solid bottom black plate (789176-F, Greiner One) via Echo 655 acoustic dispenser (Beckman Coulter). For primary screens, compounds were tested at 7 concentrations, 1:3 dilution points ranging from 25 uM to 34 nM. Follow-up confirmatory screens were carried out at 11 concentrations, 1:3 dilution points from 25 uM to 0.42 nM.
2.Four uL nsP2pro enzyme mix (150 nM final concentration) in 10 mM Tris-HCl pH 8.0 with 0.01% Tween 20 assay buffer was dispensed into the plate using a BioRAPTR FRD liquid dispenser (Beckman Coulter).
3.The plate was incubated at room temperature (protected from light) for 15 min
4.Four microliter of peptide 2 substrate (2.5 uM final concentration) in assay buffer was added to the plate.
5.After 1 hour, plates were immediately read on a ViewLux high-throughput CCD imager (Exposure = 10 sec, Gain = High, Speed = Slow, Binning = 2X). The above assay was also incorporated in the NCATS HTS facility41, which allowed for robotic liquid and compound dispensing, microplate handling, and fluorescence reading.
Inglese J, Shamu CE and Guy RK, Reporting data from high throughput screening of small molecule libraries, Nature Chemical Biology, 2007, 3(8): 438-441. doi.org/10.1038/nchembio0807-438.
Potency means the concentration at half of the fitted maximal effect.

Compound	Potency
Oc1ccc(OC2CCCCO2)cc1 (stereo not drawn)	inactive
O=C(O)c1cccc(-n2[nH]c(-c3ccccc3)cc2=O)c1	inactive
C=CC(=O)c1ccc2ccccc2c1	6.34 µM (active)
N#CSc1cc(SC#N)c(N)nc1N	0.318 µM (active)
CCOc1ccc(NC(=O)c2c(NC(=O)Cc3ccccc3)sc3c2CCC(C)C3)cc1 (stereo not drawn)	7.11 µM (active)
COC([CH2][Hg])CNC(=O)c1ccccc1OCC(=O)O (stereo not drawn)	2.25 µM (active)
Cn1nnnc1Sc1ncnc2n[nH]c(-c3cccc(S(C)(=O)=O)c3)c12	3.18 µM (active)
C[C@@H]1C[C@@H](O)[C@@]23CO[C@]2(CO)C[C@@H](O)CC3[C@@]12CC(c1ccoc1)OC2=O (stereo partly drawn)	inactive
CCC(C)C(=O)OC1C(C)C2(O)C(C=C(CO)CC3(O)C(=O)C(C)=CC32)C2C(C)(C)C12OC(=O)C(C)C (stereo not drawn)	inactive
C=Cc1c(C)c2cc3nc(cc4[nH]c(cc5nc(cc1[nH]2)C(C)=C5CCC(=O)O)c(CCC(=O)OC)c4C)[C@@]1(C)C3=CC=C(C(=O)OC)[C@H]1C(=O)OC	inactive
CCOc1ccc(NC(=O)c2c(NC(=O)Cc3ccccc3)sc3c2CCCCC3)cc1	7.98 µM (active)
CCOc1ccc(N(Cc2ccccc2)C(=O)c2nc(S(C)(=O)=O)ncc2Cl)cc1	3.18 µM (active)
CCc1ccccc1NC(=O)c1cnn(-c2ccc(F)cc2)c1C1CCNCC1	inactive
